We go through 26 compounds from PubChem BioAssay AID686978 (National Center for Advancing Translational Sciences (NCATS), 2013).

Several values for one entry are separate records, joined by “and”; a condition that tells them apart may be missing. Identical values can stand only once. In all, about 420,000 compounds went through this assay and about 64,000 (15%) were called active. Roughly 27% stayed inconclusive and do not appear here. Calls follow the shape of the dose curve; as a rule, active = well fitted inhibition curve with a large enough effect; inconclusive = small, poorly fitted or top-dose-only effect; inactive = flat fitted curve, though single readings scatter. Only a sample is shown. Some compounds were tested as several samples or in several runs, with calls that do not always agree.
% is scaled to controls: 0 for no effect and ±100 for the full control effect; potency is read from the fitted curve at half-maximal effect.

The test in a line: qHTS for Inhibitors of human tyrosyl-DNA phosphodiesterase 1 (TDP1): qHTS in cells in absence of CPT. Also: nearly all actives have a fitted effect of over 55% in size. Particulars: DT40 Tdp1-/- hTDP1 cells, no CPT, ATP luminescence, 48 h; activity change, negative = growth inhibition: at 46.2 µM (top of the series). The method in brief: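 Cells were dispensed at 400 per well, compounds added by pin tool, plates incubated ≥48 hr at 37 °C, then CellTiter-Glo added for 30 min at room temperature before luminescence reading. Line: DT40 Tdp1-/- complemented with hTDP1; camptothecin omitted.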
For the compound `O=C(CN(C(=O)CNC(=O)c1cccs1)c1cccc(F)c1)NC1CCCCC1`, the “activity change, negative = growth inhibition” value was -5.97% (inactive).

With `CC1CCCCN1C(=O)Cn1c(=O)oc2cc(S(=O)(=O)N3CCCCC3)ccc21` (stereo unspecified), the “activity change, negative = growth inhibition” value was -16.6% (inactive).

Take `Cc1[nH]c2ccccc2c1C(=O)CSCC(=O)O`: the “activity change, negative = growth inhibition” value is -16.8% (inactive).

For `Cc1cc(C)n2nc(C(=O)Oc3ccc4c(c3)OCO4)nc2n1`, the “activity change, negative = growth inhibition” value is -23.2% (inactive).

Consider `C=CCC[C@@H](CCCCC)OC(=O)/C=C/[C@@H](O)[C@H](O)C[C@H](O)CC=C`, for which the Potency is 18.4 µM (active).

In the case of `Cc1cccc(CSc2nnc(Cn3c(=O)sc4ccccc43)n2C)c1`, the “activity change, negative = growth inhibition” value was -24.2% (inactive).

As to `CCOc1c2ccc(C(=O)NCc3ccc(OC(F)(F)F)cc3)cc2nn1C`, the “activity change, negative = growth inhibition” value was -6.96% (inactive).

In the case of `Cc1cc(-c2nnc(SCC(=O)Nc3ccc(F)cc3)n2N)n[nH]1`, the “activity change, negative = growth inhibition” value is 21.3% (inactive).

As to `O=C(CNC(c1ccccc1)c1ccccc1)Nc1ccc(F)cc1`, the “activity change, negative = growth inhibition” value is -23.5% (inactive).

As to `CO[C@H]1O[C@@H]2O[C@@]3(C)CC[C@@H]4[C@@H](C)CC[C@@H]([C@H]1C)[C@@]24OO3`, the Potency was 0.891 µM (active).

`N#C/C(=C\c1ccc(O)c(O)c1)C(N)=O`: the Potency result is “inactive and 29.9 µM (active)”.

As to `CC(C)C[C@H](NC(=O)C1CC(=O)N(c2ccc3c(c2)OCCO3)C1)C(=O)NC1CCCC1` (stereo partly specified), the “activity change, negative = growth inhibition” value is 7.04% (inactive).

In the case of `COC1=CC(=O)OC(C)(c2ccccc2)C1` (stereo unspecified), the “activity change, negative = growth inhibition” value was -8.45% (inactive).

As to `O=C(NCc1ccccn1)Nc1ccc(Cl)cc1`, the “activity change, negative = growth inhibition” value is -0.0857% (inactive).

`COc1ccc(S(=O)(=O)N2CCC(C(=O)NCCC(=O)Nc3ccccc3OC)CC2)cc1`: the “activity change, negative = growth inhibition” value was -20.2% (inactive).

On to `O=C(CCN1C(=O)c2ccccc2C1=O)C1=NN[C@@H]2C(=O)N(c3ccc(F)cc3)C(=O)[C@H]12`, for which the “activity change, negative = growth inhibition” value is 0.514% (inactive).

Regarding `C=C1C(=O)[C@]23C[C@H]1CCC2[C@@]1(C)C(C[C@@H]3O)[C@](C)(C(=O)O)CC[C@@H]1O` (stereo partly specified), the Potency was 6.51 µM (active).

For the compound `CCOC(=O)N1CCc2c(sc3c2C(=O)NC(c2ccccc2F)N3)C1` (stereo unspecified), the Potency is 16.4 µM (active).

Regarding `CCOC(=O)[C@]12CCCC=C1N(CCC1=CCCCC1)C(=O)[C@H](CC(=O)N1CCOCC1)C2`, the Potency is 16.4 µM (active).

In the case of `Cc1ccccc1NC(=O)NC1(C(=O)N2CCCC2)CCCCC1`, the “activity change, negative = growth inhibition” value was -10.4% (inactive).

Regarding `C=C1C(=O)C23C(O)C1CCC2[C@]12COC3(O)C(O)C1C(C)(C)CC[C@H]2O` (stereo partly specified), the Potency is 6.51 µM (active).

For `O=C(NCc1ccccn1)Nc1ccc(F)cc1`, the “activity change, negative = growth inhibition” value was 3.3% (inactive).

As for `COC(=O)c1ccccc1C(=O)NCc1nc(N2CCCC2)c2cccc(C)c2n1`, the “activity change, negative = growth inhibition” value is 0.141% (inactive).

In the case of `COc1ccc(NC(=O)N2CC3(CCN(C(C)=O)CC3)C2)cc1`, the “activity change, negative = growth inhibition” value was 11.3% (inactive).

Consider `CCOc1ccc(C(CC(=O)O)NC(=O)Cc2ccccc2)cc1OC` (stereo unspecified), for which the “activity change, negative = growth inhibition” value is 4.25% (inactive).

`Cc1cc(CO)nn1-c1ccc([N+](=O)[O-])cc1`: the “activity change, negative = growth inhibition” value was -14% (inactive).
